Screening results: PubChem, Johns Hopkins Ion Channel Center
ANO1 activ = activates or potentiates the mouse TMEM16A chloride channel. Q8BHY3. HEK293 TMEM16A/YFP-H148Q/I152L, iodide quench fluorescence; active compounds read low. B-score at 10 µM. 340,000 tested, 0.3% active. AID 623877;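 active means fluorescence-ratio B-score plate-corrected deviation score at least 3 library SD below zero, with starting fluorescence score within 5 deviations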;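 further: channel opened by trigger with iodide after compound preincubation; score built on the fluorescence ratio of max minus min over baseline; more negative score means more quench and so TMEM16A activation or potentiation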
Target sequence (Q8BHY3 whole entry, looked up): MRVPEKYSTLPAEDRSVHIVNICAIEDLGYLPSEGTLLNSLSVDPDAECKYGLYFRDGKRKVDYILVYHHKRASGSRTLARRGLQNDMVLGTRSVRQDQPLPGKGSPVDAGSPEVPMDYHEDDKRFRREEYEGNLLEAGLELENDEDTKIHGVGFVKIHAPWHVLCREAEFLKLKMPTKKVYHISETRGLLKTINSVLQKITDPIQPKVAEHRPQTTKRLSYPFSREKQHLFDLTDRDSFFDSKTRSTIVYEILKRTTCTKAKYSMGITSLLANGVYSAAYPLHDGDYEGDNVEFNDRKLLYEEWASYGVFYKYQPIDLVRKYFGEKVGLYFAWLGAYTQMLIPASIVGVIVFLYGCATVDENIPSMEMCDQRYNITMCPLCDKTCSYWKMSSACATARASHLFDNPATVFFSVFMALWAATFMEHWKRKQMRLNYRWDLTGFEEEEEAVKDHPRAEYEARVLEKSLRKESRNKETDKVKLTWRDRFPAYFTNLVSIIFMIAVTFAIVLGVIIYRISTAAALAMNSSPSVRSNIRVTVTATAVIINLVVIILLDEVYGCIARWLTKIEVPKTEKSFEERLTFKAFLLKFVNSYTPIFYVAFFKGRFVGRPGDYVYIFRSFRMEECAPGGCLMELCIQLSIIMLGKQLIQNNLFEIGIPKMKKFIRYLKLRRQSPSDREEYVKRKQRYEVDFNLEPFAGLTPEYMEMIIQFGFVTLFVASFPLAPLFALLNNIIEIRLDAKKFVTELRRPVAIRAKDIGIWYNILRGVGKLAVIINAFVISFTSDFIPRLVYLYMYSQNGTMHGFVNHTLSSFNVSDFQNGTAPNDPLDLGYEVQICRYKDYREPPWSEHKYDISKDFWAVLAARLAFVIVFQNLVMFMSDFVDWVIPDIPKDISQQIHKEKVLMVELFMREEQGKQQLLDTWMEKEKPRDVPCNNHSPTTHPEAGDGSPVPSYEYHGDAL
TMEM16A inh = blocks the mouse calcium-activated chloride channel TMEM16A. Q8BHY3. HEK293 TMEM16A/YFP iodide influx fluorescence, ionomycin. normalized B-score (activity score, 25-100; higher = stronger inhibition) at 10 µM. 310,000 tested, 1.2% active. AID 588511;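 active means ratio plate-corrected score three or more library SD toward inhibition, starting fluorescence score within five deviations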;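 further: score derived from kinetic fluorescence span divided by baseline fluorescence per well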
Kir21 inh = inhibitors of mouse Kir2.1 inward-rectifier potassium channel. HEK293-Kir2.1, FluxOR thallium flux fluorescence; active compounds read low. B-score at 10 µM. 310,000 tested, 0.85% active. AID 1672;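 active means fluorescence ratio B-score at or below minus 3 SD of library scores, with starting-brightness B-score within 2 SD, cut at about -4.2 in these data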;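 further: channel flux triggered by added potassium and thallium sulfate stimulus; B-score of peak minus minimum fluorescence over baseline after thallium stimulus; more negative B-score means stronger Kir2.1 block with less thallium influx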
KCNK3 inh = human KCNK3 channel inhibition, primary screen. 340,000 tested, 0.84% active. AID 602410. CHO-KCNK3 thallium flux, FluxOR fluorescence; active compounds read low. B-score at 10 µM;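 active means B-score under library mean minus 4 SD, starting fluorescence ratio at most library mean plus 5 SD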;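 further: more negative B-score means stronger inhibition of thallium flux through KCNK3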
KCNK9 inh-1 = blocks the human KCNK9 two-pore domain potassium channel | HEK293 KCNK9, FluxOR thallium flux fluorescence; active compounds read low | B-score at 10 µM | AID 488922 | 310,000 tested, 1.2% active;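 active means ratio B-score over 3 SD below the library mean, with starting fluorescence within 5 SD of its mean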;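 further: negative B-score means less thallium flux so channel inhibition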
hERG ctr = counter-screen for Kir2.1 inhibitors: effect on human hERG. AID 2236. inhibition, % at 10 µM. shares compounds with Kir21 inh. 320 tested, 20% active. hERG-expressing cells, thallium flux;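 further: host cells are CHO cells stably expressing hERG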
KCNK9 inh-2 = human KCNK9 off-target activity of Kir2.1 blockers | shares compounds with Kir21 inh | KCNK9-expressing cells, ion flux inhibition | inhibition, % at 10 µM | 320 tested, 5% active
Kir2-1 patch inh = blocks mouse Kir2.1 current in automated electrophysiology | shares compounds with Kir21 inh | Kir2.1 cells, automated patch-clamp current inhibition | 320 tested, 71% active | inhibition, % at 25 µM
KCNK9 inh conf = confirmation of human KCNK9 potassium channel inhibitors; shares compounds with KCNK9 inh-1; HEK293 KCNK9 cells, FluxOR thallium flux fluorescence; inhibition, % at 10 µM; 4,900 tested, 43% active;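 active means thallium signal inhibited by more than 5 SD of the compound-free buffer control wells, on both duplicate plates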;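 further: 0% = assay buffer control wells without compound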
Kir21 sel = selectivity of KCNK9 modulators against mouse Kir2.1. shares compounds with KCNK9 inh-1. Kir2.1 cells, FluxOR thallium flux fluorescence. inhibition, % at 10 µM. 4,900 tested, 4% active. AID 492993;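 active means thallium signal drop more than 5 SD beyond the mean of the no-compound control wells, seen in both duplicate plates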;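 further: signal is fluorescence rise after thallium addition divided by baseline fluorescence; plate controls were assay buffer only for no effect and full block by chlorpromazine control for full effect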
HEK293 Tl ctr = second check of KCNK9 modulator effects in non-induced HEK293 cells; shares compounds with KCNK9 inh-1; FluxOR thallium flux; inhibition, % at 10 µM; 4,900 tested, 40% active; AID 492997;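 active means thallium signal drop beyond 5 SD of the untreated control mean, on both duplicate plates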;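 further: plate controls were buffer only IC0 wells for no effect and SID17386958 at its maximal inhibitory level for full effect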
KCNK3 inh conf = human KCNK3 channel inhibition, confirmation assay; shares compounds with KCNK3 inh; CHO-KCNK3 thallium flux, FluxOR fluorescence; 0% buffer, 100% carvedilol maximal block; ratio percent of control, % at 10 µM; 2,400 tested, 99% active;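 active means ratio percent of control, averaged over triplicates, above buffer control mean plus 5 SD, cut at about 64% in these data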;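 further: ratio is the fluorescence rise from min to max over baseline after thallium stimulus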
KCNK3 noninduced = activity in cells without induced KCNK3 expression; shares compounds with KCNK3 inh; non-induced KCNK3 parental cells, FluxOR thallium flux; active compounds read low; thallium flux ratio (lower = more inhibition) at 10 µM; 2,400 tested, 40% active; AID 651747;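 active means thallium flux ratio, averaged over three wells, more than 5 SD below the buffer control mean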;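 further: host cells are CHO cells without KCNK3 induction; ratio is peak minus trough fluorescence over baseline then normalized to buffer controls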
Numbers without * were called inactive; i = inactive; nt = no result shown. Compounds with a hit are over-represented: about 3.5% of the library has one in this group of screens. Unless noted, how the calls were made is not given here.

SMILES | ANO1 activ | TMEM16A inh | Kir21 inh | KCNK3 inh | KCNK9 inh-1 | hERG ctr | KCNK9 inh-2 | Kir2-1 patch inh | others
O=C(CCC(=O)c1ccc(Oc2ccccc2)cc1)Nc1ccc(Cl)cc1Cl | i | i | -1.1 | i | i | nt | nt | nt | KCNK9 inh conf=i;Kir21 sel=i;HEK293 Tl ctr=i
CS(=O)(=O)Nc1cccc(C2=NN(C(=O)c3ccccc3Cl)C(c3ccccc3O)C2)c1 (configuration not stated) | i | i | 1.5 | i | i | nt | nt | nt
Cc1cccc(N2CCN(C(=O)Cc3ccccc3[N+](=O)[O-])CC2)c1C | i | i | 0.01 | i | i | nt | nt | nt | KCNK9 inh conf=i;Kir21 sel=i;HEK293 Tl ctr=i
CC(CCCN(C)C)C(Cc1ccccc1)c1ccccc1 (configuration not stated) | i | i | -6.4* | i | i | i | i | 4.0%*
Cc1ccc(N(CC(=O)Nc2cccc(C)c2)S(=O)(=O)c2cccc3nonc23)cc1 | i | i | -2.5 | i | i | nt | nt | nt
Cc1cccc(CS(=O)(=O)Cc2ccc(C(=O)NC3CCCCCC3)o2)c1 | i | i | 0.28 | i | i | nt | nt | nt
CCOc1ccccc1NC(=O)C(=O)CC(=O)c1ccc(OC)cc1 | i | i | 0.01 | i | i | nt | nt | nt
CCOC(=O)c1ccccc1NC(=O)c1c(F)c(F)c(F)c(F)c1F | i | i | 0.62 | i | i | nt | nt | nt | KCNK9 inh conf=i;Kir21 sel=i;HEK293 Tl ctr=i
Cc1nc2c(ccc3nc(NC(=O)C(c4ccccc4)c4ccccc4)sc32)s1 | i | i | -0.59 | i | -9.8* | nt | nt | nt | KCNK9 inh conf=i;Kir21 sel=i;HEK293 Tl ctr=i
Cc1cc(OCC(=O)Nc2ccccc2N2CCCCC2)ccc1C(C)C | i | i | -1.2 | i | i | nt | nt | nt
COc1ccc(CNCC(O)(c2ccccc2)c2ccccc2)cc1 | i | i | -6.2* | i | i | 46%* | i | i
COc1ccccc1N1CCN(C2CCCN(S(=O)(=O)c3cccc(Cl)c3)C2)CC1 (configuration not stated) | i | i | 1.6 | i | i | nt | nt | nt | KCNK9 inh conf=i;Kir21 sel=i;HEK293 Tl ctr=i
CSCCC(NC(=O)COc1ccccc1)C(=O)N1CCOCC1 (configuration not stated) | i | nt | nt | i | nt | nt | nt | nt
CCCCN1C(=O)N(CCc2ccc(F)cc2)S(=O)(=O)c2cc(C(F)(F)F)ccc21 | i | nt | nt | i | nt | nt | nt | nt
COc1ccc(/C=N/Nc2nc(-c3ccc(Cl)cc3)cc(C(F)(F)F)n2)cc1OC | i | i | 0.06 | i | i | nt | nt | nt | KCNK9 inh conf=i;Kir21 sel=i;HEK293 Tl ctr=i
O=C(c1ccc2c(c1)N(Cc1ccccc1)CCS2)N1CCCCC1 | i | i | -5.8* | -9.9* | i | i | i | i | KCNK3 inh conf=124*;KCNK3 noninduced=0.13*
COc1ccc(OC)c2c1C(=O)C(Cl)=C(Cl)C2=O | i | i | -4.3* | -8.9* | -9.8* | nt | nt | nt | KCNK9 inh conf=58%*;Kir21 sel=41%*;HEK293 Tl ctr=87%*;KCNK3 inh conf=151*;KCNK3 noninduced=0.089*
Cc1c(Cl)cccc1NC(=O)CSc1ncnc2c1cnn2CCc1ccccc1 | i | i | -0.44 | i | i | nt | nt | nt
Oc1c(Br)cccc1/C=N/c1ncn[nH]1 | i | i | 0.99 | i | i | nt | nt | nt
CCC1=C(OC(=O)N(CC)CC)N2C(=O)OC(=NCCc3c[nH]c4ccccc34)[C@]2(Cc2ccccc2)[C@H]2C1=CC[C@H]1C(=O)NC(=O)[C@H]12 | i | i | -0.02 | i | i | nt | nt | nt
O=C(c1ccc2c3c(cccc13)CC2)C1CCCN(Cc2cccnc2)C1 (configuration not stated) | i | i | 0.02 | i | i | nt | nt | nt | KCNK9 inh conf=i;Kir21 sel=i;HEK293 Tl ctr=i
C=CCC(c1ccccc1F)N(CCN1CCOCC1)C(=O)Nc1cccc(Cl)c1 (configuration not stated) | i | i | -0.26 | -8.9* | -13* | nt | nt | nt | KCNK9 inh conf=57%*;Kir21 sel=i;HEK293 Tl ctr=40%*;KCNK3 inh conf=127*;KCNK3 noninduced=0.14*
CCn1cc(CNC(=O)c2cccc([N+](=O)[O-])c2)c(C)n1 | i | i | 1.6 | i | i | nt | nt | nt
O=C(Nc1cccc(Cl)c1)Nc1cc(S(=O)(=O)N2CCCCC2)ccc1Cl | i | i | 1.9 | i | i | nt | nt | nt | KCNK9 inh conf=i;Kir21 sel=i;HEK293 Tl ctr=i
O=C(NNC(=O)c1ccccc1OCc1ccccc1)c1ccccc1F | i | i | 0.95 | -11* | -9.8* | nt | nt | nt | KCNK9 inh conf=29%*;Kir21 sel=i;HEK293 Tl ctr=24%*;KCNK3 inh conf=118*;KCNK3 noninduced=0.15*
SMILES | ANO1 activ | TMEM16A inh | Kir21 inh | KCNK3 inh | KCNK9 inh-1 | hERG ctr | KCNK9 inh-2 | Kir2-1 patch inh | others
COc1cc(OC)c(CN2CCN(c3ccc(F)cc3)CC2)cc1Br | i | i | 1.2 | i | i | nt | nt | nt | KCNK9 inh conf=i;Kir21 sel=i;HEK293 Tl ctr=i
COc1ccc(CNC(=O)COC(=O)CO/N=C(\C)c2ccc3c(c2)OCO3)cc1 | i | i | -2 | i | i | nt | nt | nt
O=C(NC(Nc1nc2ccc([N+](=O)[O-])cc2s1)(C(F)(F)F)C(F)(F)F)c1cccnc1 | i | 100* | -5.7* | i | i | nt | nt | nt
CN(C)CC/C=C1\c2ccccc2Sc2ccc(Cl)cc21 | i | i | -8.1* | i | i | 58%* | i | 28%* | KCNK9 inh conf=i;Kir21 sel=59%*;HEK293 Tl ctr=i
CC(=O)c1cccc(NC(=O)c2cccc3ccccc23)c1 | i | i | 1.1 | i | i | nt | nt | nt
CSC1=NC2C(N1)N(C)C(=O)N2C (configuration not stated) | i | i | -2.1 | i | i | nt | nt | nt
O=C(NCCCc1ccccc1)c1cc(COc2ccc(F)cc2Cl)on1 | i | i | -1.1 | i | i | nt | nt | nt | KCNK9 inh conf=i;Kir21 sel=i;HEK293 Tl ctr=i
Cc1ccc(C(=O)N/C(=C\c2ccc(-c3ccc(Br)cc3)o2)C(=O)NCCCN(C)C)cc1 | -8.2* | i | -10* | i | i | 77%* | i | i
CCCOc1ccc(C(=O)N/N=C/c2c[nH]c3ccc(Br)cc23)cc1 | i | i | 1.3 | i | i | nt | nt | nt
CCN(CC)c1ccc(/C=N/N2CCN(Cc3cccc4ccccc34)CC2)c(O)c1 | i | i | -0.61 | i | i | nt | nt | nt | KCNK9 inh conf=i;Kir21 sel=i;HEK293 Tl ctr=i
